# Screening results as filed in PubChem BioAssay.
# A selection: hits, their analogues and other compounds. The true share with any hit is near 11%.
# PNC inhibitor – blocks assembly of the perinucleolar compartment; PC3M PTB-GFP, PNC prevalence imaging, 16 h; hits give low values; activity change (PNC), negative = inhibition, % at 10 µM; 3.1% of 140,000 active;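 active = readout at or below -70, meaning at least 70% loss of cells showing the perinucleolar compartment, a nuclear body marking cancer cells; inconclusive = readout between -30 and a set limit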;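 also: plate controls were DMSO wells for no effect and camptothecin positive control wells for full effect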
#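 Read-out is percentage of cells bearing a perinucleolar compartment, from automated 20x imaging of fixed, Hoechst-stained PC3M PTB-GFP cells. Cells were seeded 4 h, then exposed 16 h to compound (23 nl of library stock) in duplicate plates.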
# ALDH1A1 block – inhibitors of human aldehyde dehydrogenase 1A1 | P00352 | Purified ALDH1A1, NADH fluorescence, propionaldehyde substrate | Potency, µM (highest dose often 75.3 µM), for the others: at the highest dose activity, negative = inhibition, hits mostly inhibitors | 7.3% of 220,000 active | AID 1030;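 also: potency is read from the fitted curve at half-maximal effect; plate controls were no enzyme wells and a reference inhibitor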
# Target sequence (P00352 whole entry, looked up): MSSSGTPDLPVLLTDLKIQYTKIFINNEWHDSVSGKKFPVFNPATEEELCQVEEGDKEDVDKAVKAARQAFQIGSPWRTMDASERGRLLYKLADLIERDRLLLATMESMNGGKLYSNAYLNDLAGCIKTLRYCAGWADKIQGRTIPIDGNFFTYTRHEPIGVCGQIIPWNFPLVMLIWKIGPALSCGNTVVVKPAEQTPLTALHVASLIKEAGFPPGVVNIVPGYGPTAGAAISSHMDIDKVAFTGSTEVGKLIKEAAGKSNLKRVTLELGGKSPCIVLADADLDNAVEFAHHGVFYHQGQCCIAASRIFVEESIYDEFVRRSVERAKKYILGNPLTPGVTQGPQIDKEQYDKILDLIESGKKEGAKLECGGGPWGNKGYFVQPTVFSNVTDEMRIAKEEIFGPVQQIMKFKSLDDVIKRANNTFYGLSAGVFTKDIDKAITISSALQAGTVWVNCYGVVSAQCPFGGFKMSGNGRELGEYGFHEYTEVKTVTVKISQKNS
# HPGD block – HPGD (human) dehydrogenase inhibition | purified HPGD, NADH fluorescence kinetic, PGE2 substrate | 4.3% of 150,000 active | AID 894 | Potency, µM, for inactives: at the highest dose activity change, negative = inhibition, usual class: inhibitors | P15428; also: potency is read from the fitted curve at half-maximal effect
#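 NADH formation kinetics: reaction with 30 uM PGE2 and 1 mM NAD+ (final), 20 nM enzyme, Tris-HCl pH 8 with Tween 20, after 15 min compound preincubation at room temperature. Fluorescence change, last versus first of five reads.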
# * marks the source's active call; other numbers are inactive results; ? = inconclusive; / = not tested or not shown; [ ] = another dose, or the depositor's remark. Unless noted, calls follow the shape of the dose curve; as a rule, active = well fitted inhibition curve with a large enough effect (not every such curve was filed as active); inconclusive = small, poorly fitted or top-dose-only effect, or another doubt; inactive = no such curve, though single readings can be large or run the other way. Unless noted, % is scaled to controls: 0 for no effect and ±100 for the full control effect.
SMILES,PNC inhibitor,ALDH1A1 block,HPGD block
C=CCNC(=O)c1sc(-c2ccccc2)nc1C,/,4.8%,/
CCOC(=O)N1CCC(NS(=O)(=O)c2ccc3c(c2)CCN3C(C)=O)CC1,?,6.9%,-6.8%
S=C(c1cn(CCOc2cccc3ccccc23)c2ccccc12)N1CCCC1,31.4,28.2µM*,-11.4%
Cc1nonc1OCCn1c([N+](=O)[O-])cnc1C,/,-3.0%,/
O=C1CN(C(=O)COC(=O)c2cccnc2Cl)c2ccccc2N1,/,6.1%,/
Cc1noc2ncc(C(=O)c3cc(F)ccc3O)cc12,11.2,-1.0%,-17.7%
Cc1ccccc1C(=O)NC(=S)N(C)CCc1ccccn1,/,0.1%,/
CC(C)(C)Nc1nc(Cl)nc(N(C#N)CN2C(=O)c3ccccc3S2(=O)=O)n1,/,9.1%,/
CCOC(=O)C1=C(C)N(C)C(=S)NC1c1ccccc1 (configuration not stated),-20.8,?,-7.5%
CCNC(=S)Nc1nc2c(cc1C(=O)OCC)CCCC2,36.8,?,-15.2%
CCc1ccc(N/C(SC)=C(/C#N)C(N)=O)cc1,-18.7,6.3%,-14.4%
Cc1cc(S(=O)(=O)Nc2cccc(Cl)c2)c(C)s1,/,-7.0%,/
C/C(=N\NC(=O)c1ccc(COc2ccccc2)cc1)c1ccncc1,/,25.1µM*,/
Cc1cc(C(=O)CN2C(=O)NC3(CCCc4sccc43)C2=O)c(C)n1-c1ccccc1 (configuration not stated),-2.7,28.2µM*,-12.3%
Cc1cc(-c2cc(C)c(O)c(C(C)(C)C)c2)cc(C(C)(C)C)c1O,/,9.5%[13.5 µM],-6.5%
CCOc1ccccc1C1C(C(=O)Nc2ccccc2OC)=C(C)Nc2nnnn21 (configuration not stated),-23.9,?,-0.5%
CC(C)(C)c1cnnn1-c1ccc(C=O)cc1,?,25.1µM*,1.3%
O=C(c1cc(-c2ccco2)on1)N1CCCc2ccccc21,?,8.91µM*,-21.6%
O=C(CN1CCN(c2ccccc2)CC1)Nc1cccc([N+](=O)[O-])c1,/,2.9%,/
N=C1c2ccccc2CN1NC(=O)COc1ccc(Cl)cc1,/,-3.3%,/
COC(=O)/C(C#N)=C/c1c(-c2ccccc2)nc2n1CCS2,/,1.41µM*,/
COc1ccc(/C=C2/N=C3CCCCCN3C2=O)cc1OC,-18.7,28.2µM*,-9.8%
Cc1ccc(/C=C/C(=O)NCc2cccs2)o1,/,3.98µM*,/
CCOC(=O)N1CCN(C2CC(=O)N(c3ccc(F)cc3)C2=O)CC1 (configuration not stated),14.8,-0.3%,-0.3%
COCC(O)CNc1ccccc1 (configuration not stated),-3.0,5.7%,-4.6%
SMILES,PNC inhibitor,ALDH1A1 block,HPGD block
Cc1ccc(C)c(Cn2c(=O)n(-c3ccc(CC(=O)NCc4ccco4)cc3)c(=O)c3sccc32)c1,-9.4,11.3%,-7.6%
C=Cc1c(C)/c2[n-]/c1=C\c1[n-]c(c(CC)c1C)/C=c1\[n-]c3c(c1C)C(=O)C(C(=O)[O-])C=3c1[n-]c(c(C)c1CCC(=O)[O-])\C=2.[Cu].[Na+].[Na+] (configuration not stated),/,?,25.1µM*
C=CCNC(=O)COC(=O)c1cccnc1Nc1ccccc1F,/,6.2%,/
O=C(c1ccc(Cn2c(=S)[nH]c3ccc(Br)cc3c2=O)cc1)N1CCN(C2CCCCC2)CC1,/,-0.7%,/
COC(=O)c1ccc(-n2nnnc2SCc2ccccc2OC)cc1,10.4,14.1µM*,-23.5%
OCCN1CCN(C(c2cccs2)c2ccc3cccnc3c2O)CC1 (configuration not stated),20.6,1.26µM*,3.55µM*
CC(C)Sc1nc2c(c(=O)n(C)c(=O)n2C)n1Cc1ccc(Cl)cc1,-10.2,8.91µM*,-8.8%
CC(C)NC(=O)N1CCC2(CC1)CCN(S(=O)(=O)c1ccccc1)CC2,/,-4.5%,-7.7%
O=C(Oc1ccccc1)N(c1ccccc1)c1ccccc1,/,-6.1%,/
COC(=O)[C@@H](NC(=O)NCc1ccco1)C(C)C,-0.3,10µM*,-9.3%
CC(C)[C@@H](CC(=O)N[C@@H]1CCCC[C@H]1C(=O)N[C@H](CC(=O)N[C@@H](CCC(=O)O)CC(=O)O)Cc1ccccc1)NC(=O)C[C@H](Cc1c[nH]c2ccccc12)NC(=O)[C@@H]1CCCC[C@H]1N,/,?,-0.7%
CS(=O)(=O)Nc1cccc(-c2nc(Nc3ccncc3)c3ccccc3n2)c1,/,4.8%,/
COc1ccc(NC(=O)c2ccco2)cc1NC(=O)c1cccs1,16.7,-10.5%,-5.4%
CC(=O)Nc1ccc(C(=O)CSc2cc(C)c3cccc(C)c3n2)cc1,28.2,7.7%,-16.0%
O=C(CCc1nnc(-c2ccsc2)o1)N1CCc2c(Cl)cccc2C1,/,8.0%,/
COc1cccc(-n2c(SC3CCOC3=O)nc3ccccc3c2=O)c1 (configuration not stated),-100.0*,-8.1%,-13.2%
CCc1ccc(/C=C2\Oc3cc(OC(=O)N4CCOCC4)ccc3C2=O)cc1,-28.7,-11.9%,-28.1%
CN(CCC#N)C(=O)COC(=O)c1ccccc1OCc1ccccc1Cl,/,-1.7%,/
CC(C)(C)c1ccc(C(=O)NCC(=O)OCC(=O)Nc2ccccc2[N+](=O)[O-])cc1,17.0,6.31µM*,-10.7%
O=C(Nc1ccc(Oc2ccc(C(F)(F)F)cn2)c(Cl)c1)C1CC1,/,-8.1%,/
COc1cccc(Nc2ncc3nc(CCc4ccccc4)c(=O)n(CCC#N)c3n2)c1,/,-9.8%,?
CCc1ccc(NC(=O)CCc2nc3ccccc3[nH]2)cc1,/,-2.4%,/
Cc1ccc(-c2noc(CN(C(=O)Cc3ccccc3)C(C)C)n2)cc1,-81.1*,?,-2.5%
O=C(c1cnccn1)N1CCC2(CCCN(c3ccccc3)C2)CC1,/,-2.6%,-9.5%
C=CC[C@@](C(C)=O)(C(=O)OC)C(NC(=O)OC(C)(C)C)c1ccccc1 (some centres not stated),/,-1.1%,-4.0%
SMILES,PNC inhibitor,ALDH1A1 block,HPGD block
Oc1ccc(N=C/C=C/c2cccc(Br)c2)cc1-c1nc2ccccc2s1,-19.0,?,-24.2%
O=C(Nc1cc(S(=O)(=O)N2CCOCC2)ccc1N1CCOCC1)C1CCCO1 (configuration not stated),/,9.9%,/
NC(=O)CN(c1ccc([N+](=O)[O-])cc1)S(=O)(=O)c1ccccc1,/,-2.1%,/
Cc1onc(-c2ccccc2Cl)c1C(=O)Nc1ccc(-n2nncc2C(C)(C)C)cc1,4.8,?,-1.9%
CN(C)c1cccc(C(=O)Nc2ccc3nc4n(c(=O)c3c2)CCCCC4)c1,?,?,-17.2%
CCc1ccc2nc(N3C(=O)C(O)=C(C(=O)c4ccco4)C3c3cccs3)sc2c1 (configuration not stated),-100.0*,-2.8%,20µM*
Cc1cc(C)cc(N(CC(=O)NCC2CCCO2)C(=O)CCC(=O)Nc2cc(C)on2)c1 (configuration not stated),-82.1*,0.6%,-3.7%
Cc1ccc(NC(=O)c2cc(-n3cnnc3)ccc2Cl)cc1,21.9,-0.2%,-7.6%
COc1ccccc1Oc1nc([N+](=O)[O-])nn1CC(N)=O,/,7.4%,/
CCCC(=O)N(CCN(C(=O)CCC)c1ccccc1)c1ccccc1,-100.0*,4.3%,-4.3%
C=CCN(c1ccccc1)S(=O)(=O)c1ccc(Cl)c(C(=O)OCC(=O)c2[nH]c(C)c(C(C)=O)c2C)c1,-11.1,1.4%,-11.1%
